# Screening data (PubChem BioAssay)
# Sampled rows, rich in hits. Any-hit rate of the full collection: about 3.6%.
# mHTT CaM bind – mutant huntingtin-calmodulin interaction inhibitors – biochemical, AlphaScreen, primary screen; P42858; AlphaScreen His-mHTT/GST-CaM binding, luminescence; inhibition, % at 15 µM; 3.6% of 190,000 active; AID 1671202, 2021;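 note: 0% = both proteins with DMSO and 100% = one protein alone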
# Pf apPOL inh – Pf-apPOL inhibitors, biochemical, fluorescence | Plasmodium falciparum apicoplast DNA polymerase (apPOL) | Recombinant Pf-apPOL, molecular beacon fluorescence, 1.5 h | inhibition, % at 10 µM | 0.25% of 210,000 active
# Numbers without * were called inactive; i = inactive; . = no result given. Cut-off read from the data, not from the text of the source: active = inhibition above about 50%; inactive = the rest.
SMILES,mHTT CaM bind,Pf apPOL inh
O=S(=O)(NCCSCc1ccc(Cl)cc1)c1ccc2c(c1)OCCO2,-5,-1
C=CSc1sc(Cl)c(N2CCC3(CC2)OCCO3)c1[N+](=O)[O-],67*,5
CC(=O)N1c2ccccc2NC2=C(C(=O)CC(c3ccc(F)cc3)C2)C1c1cccnc1 (centres undefined),6,1
O=C(NCC1CCCCC1)c1cn2c(n1)CCCC2,-7,-3
CCOCC(=O)N1CCC(O)(c2ccccc2)C(N2CCCC2)C1 (centres undefined),8,3
Cc1ccc(NC(=O)C2CCc3nc(N4CCOCC4)ncc3C2)cc1F (centres undefined),4,-1
O=C(CCc1cccc(Oc2ccc(F)cc2)c1)NC1CC1,-5,-6
O=C(NCc1csc(-c2cccs2)n1)C1CCN(C(=O)c2ccco2)CC1,10,-2
O=C(Cc1cccs1)Nc1cccn2nc(C3CC3)nc12,35,61*
COc1cccc2ccc(C3C(=O)c4ccccc4C3=O)nc12,2,-4
O=C(NCc1ccccn1)C1CC(=O)N(CCc2c[nH]c3ccc(Cl)cc23)C1 (centres undefined),92*,-3
CC1CCN(c2ncc3c(n2)CCN(Cc2ccc(Br)cc2)C3)CC1,54*,-7
Cc1ccccc1-n1nc2c(c1NC(=O)c1ccc(Br)o1)CS(=O)C2 (centres undefined),7,0
CCCCNC(=S)N1CCOCC1,-3,.
CCN(CC)CCC(c1ccc(N(C)C)cc1)c1c(OC)cc(OC)c2c(C)cc(=O)oc12 (centres undefined),94*,-1
COc1ccc(C2CC(C(F)(F)F)n3nc(C(=O)NCc4ccccc4)c(Cl)c3N2)cc1 (centres undefined),4,-1
CCc1ccccc1NC(=O)c1csc(-c2ccc(C)n2C)n1,35,-3
Cc1c(C(=O)Nc2c3c(nn2-c2ccc([N+](=O)[O-])cc2)CSC3)cccc1[N+](=O)[O-],3,-6
O=C(NC(N1CCOCC1)C(Cl)(Cl)Cl)c1ccc(Cl)cc1Cl (centres undefined),-6,-4
Cc1ccc(C2CC(c3ccc(Br)cc3)=NN2C(=O)CCC(=O)O)cc1 (centres undefined),18,4
Cc1ccc(NC(=O)N2CCC3(CC2)Nc2ccccc2-n2cccc23)cc1,12,-6
CC(C)NC(=O)N1CCC2(CC1)Nc1cc(F)ccc1-n1cccc12,34,2
Cc1ccc(C2=CC(c3ccc(Cl)cc3)n3ncnc3N2)cc1 (centres undefined),3,-3
CCOc1ccccc1N(CC(=O)Nc1ccc(OCc2ccccc2)cc1)S(C)(=O)=O,26,-4
Nc1nc2ccccc2n1Cc1ccc(Br)cc1,21,-17
SMILES,mHTT CaM bind,Pf apPOL inh
CC(=O)N1CCN(c2nc3c(s2)CC(C(=O)Nc2cc(F)ccc2C)CC3)CC1 (centres undefined),16,1
Cc1cccc(N2CCN(C(=O)c3ccc(Cl)cc3)CC2)c1C,-5,-9
Cc1oc(C2CCN(S(=O)(=O)c3ccc(C#N)cc3)CC2)nc1C(=O)N1CCOCC1,0,-5
Fc1ccccc1-c1nc(NCc2ccco2)c2ccccc2n1,5,-6
Cc1ccc(O)c(C=Nc2ccc(Br)c3cccnc23)c1,101*,-4
CCc1ccc2ncc(C#N)c(N3CCC(C(=O)Nc4ccccc4)CC3)c2c1,-4,0
Cc1ccc(-c2nc3cc(C)ccn3c2NC(=O)C(Cl)Cl)cc1,57*,-1
CCC(CC)C(=O)N1CCC(c2ccn3ncc(C(=O)N4CCCC4)c3c2)CC1,5,-1
c1ccc(CN2CCCC(OCc3nc(-c4ccncc4)no3)C2)nc1 (centres undefined),3,-8
Clc1ccccc1C1Cn2cnc(-c3nc(-c4ccccn4)no3)c2CO1 (centres undefined),100*,0
CC(=O)NC(c1ccc([N+](=O)[O-])cc1)c1ccc2cccnc2c1O (centres undefined),100*,-4
Cc1cccc(N2CCN(C(=O)C3CCCN(c4cc(=O)n(C)c(=O)n4C)C3)CC2)c1C (centres undefined),51*,-3
Oc1ccc2ccccc2c1C1Nc2cccc3cccc(c23)N1,89*,.
CNc1nccc(N2CCC(CC(=O)NCc3cccc(C(F)(F)F)c3)CC2)n1,54*,1
O=C(NCc1ccccc1)N1CCCC2(C1)Nc1ccccc1NC2=NC1CCCC1 (centres undefined),100*,-6
CC1C(=O)N(Cc2cn(Cc3ccco3)nn2)CCS(=O)(=O)N1Cc1ccc(-c2ccccc2)cc1 (centres undefined),63*,-1
O=[N+]([O-])c1ccc(NCCCNS(=O)(=O)c2ccc(Cl)cc2)c(C(F)(F)F)c1,53*,7
Cc1ccc(C(=O)N2CC(=O)Nc3ccc(Br)cc3C2c2ccccc2)cc1C (centres undefined),98*,-4
Cc1cc(C)c2[nH]c3c(c2c1)CC(NC(=O)C1CCCO1)CC3 (centres undefined),54*,-3
O=C1CN(C(=O)/C=C/c2ccccc2)C(c2ccc(F)cc2)c2cc(Br)ccc2N1 (centres undefined),-1,-6
O=C(NC(Nc1ccccc1)C(Cl)(Cl)Cl)c1cc([N+](=O)[O-])cc([N+](=O)[O-])c1 (centres undefined),59*,2
Cc1ccc(-c2nccn3cc(C(=O)N4CCCCC4)nc23)cc1,1,-1
C[S+](C)c1c(O)n(CCc2ccc(F)cc2)c(=O)[nH]c1=O,1,-1
N#Cc1cc(Oc2ccc(F)cc2)nc2ccccc12,-17,-10
COc1ccc(/C=C2/C(=N)N3C(c4ccccc4)=CSC3=NC2=O)cc1Br,10,5
SMILES,mHTT CaM bind,Pf apPOL inh
CN(C)CC1COCCN1C(=O)CCC1CCCC1 (centres undefined),0,2
COc1cc(/C=C2\C(=O)NC(=O)N(c3cccc(C(F)(F)F)c3)C2=O)ccc1O,10,-2
COc1ccccc1CC(=O)NCCCc1ccccc1,-1,-10
O=C(NC1CC2CC1N(C(=O)Cc1c(F)cccc1Cl)C2)c1cccnc1 (centres undefined),-1,-8
CN(C)c1ccc2c(c1)OC(N)=C(C#N)C2c1cc(Br)cs1 (centres undefined),53*,-5
COCCCNC(=O)N1CCCC1c1nc(-c2cccc(C)c2)no1 (centres undefined),15,-1
CSCCC(C)(O)CNC(=O)C1CC1 (centres undefined),-1,-2
Cc1ccc(C2CN(S(=O)(=O)c3cccc(C)c3)CCN2C)cc1 (centres undefined),3,-2
CCOc1cc2c(c([N+](=O)[O-])c1)NC(c1cccc([N+](=O)[O-])c1)C1CC=CC21 (centres undefined),41,3
CC1(C)CC(=O)C2=C(C1)Nc1ccc3ncccc3c1C2c1cn[nH]c1-c1ccc(F)cc1 (centres undefined),2,-3
O=[N+]([O-])c1cc(C=Nc2c(-c3ccco3)nc3ccccn23)ccc1Br,18,-1
O=C(CN(c1cccc(C(F)(F)F)c1)S(=O)(=O)c1ccccc1)Nc1cccc(Cl)c1,86*,22
COc1ccccc1N1CCN(c2ccc([N+](=O)[O-])c3cccnc23)CC1,4,1
O=C(NCc1cccc(Br)c1)c1nnc2ccc(-c3ccccc3)nn12,22,-2
Cc1oc2c3c(ccc2c(=O)c1-c1ccccc1)OCN(Cc1ccccn1)C3,69*,-10
Oc1ccc2ccccc2c1N=Nc1ccccc1,84*,.
